# Data taken from PubChem BioAssay AID1851 (National Center for Advancing Translational Sciences (NCATS), 2009).
# The campaign covered roughly 16,000 compounds. About 5,100 (32%) were called active. Not shown: some 25% with an inconclusive outcome. This is one part of the list. More than one record can exist for a structure, and the calls need not agree. Unmarked numbers belong to inactive results. The call rests on the fitted dose curve; in most records, active means well fitted curve in the direction sought with a large enough effect; inconclusive means small, poorly fitted or top-dose-only effect, or effect the other way; inactive means no such curve, though single readings can be large or run the other way.
# Target: Cytochrome P450 3A4 (Homo sapiens) (UniProt P08684)
# Test: Cytochrome panel assay with activity outcomes
# Settings: recombinant CYP, pro-luciferin dealkylation, luminescence, p450-cyp3a4; series mostly up to 57.1 µM
# On the % scale 0 is the no-effect control and ±100 the full control effect.
# Sequence of Cytochrome P450 3A4 (Homo sapiens) (P08684 whole entry, looked up): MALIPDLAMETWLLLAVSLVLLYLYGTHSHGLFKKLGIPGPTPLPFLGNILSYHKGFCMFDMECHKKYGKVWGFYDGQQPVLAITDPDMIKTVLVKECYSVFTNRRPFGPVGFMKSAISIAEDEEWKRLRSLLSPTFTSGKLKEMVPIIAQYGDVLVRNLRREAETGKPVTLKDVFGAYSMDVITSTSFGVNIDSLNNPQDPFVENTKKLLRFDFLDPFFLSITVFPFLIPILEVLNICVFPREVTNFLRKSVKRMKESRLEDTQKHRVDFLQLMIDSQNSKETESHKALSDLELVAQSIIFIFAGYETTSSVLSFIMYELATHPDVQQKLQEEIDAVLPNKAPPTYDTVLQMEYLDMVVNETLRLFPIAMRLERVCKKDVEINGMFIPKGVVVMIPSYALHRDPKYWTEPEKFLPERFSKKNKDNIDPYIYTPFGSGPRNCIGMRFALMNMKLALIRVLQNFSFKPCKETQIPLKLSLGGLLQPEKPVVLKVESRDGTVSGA
Structure (SMILES),AC50,"activity, negative = inhibition"
COC(=O)[C@H](C)[C@H]1C[C@]1(C)[C@H](NC(=O)OCc1ccccc1)c1ccccc1,7.94 µM (active),–
Cc1ccc(S(=O)(=O)N[C@H]2COC(=O)[C@@H](Cc3ccccc3)NC(=O)[C@@H](C)COC(=O)C/C=C\[C@@H]2C)cc1,3.98 µM (active),-7.89% [at 11.4 µM]
C=C(C)C1Cc2nc(N)nc(C)c2C1 (stereo not given),inactive,–
CC(/C=N/n1c(-c2cccnc2)n[nH]c1=S)=C\c1ccccc1,2 µM (active),–
COc1ccc(NC(=O)COc2ccc(CNCCCN3CCOCC3)cc2OC)cc1,inactive,–
COc1cccc(-c2cc(C(F)(F)F)n3ncc(S(=O)(=O)c4ccccc4)c3n2)c1,3.98 µM (active),–
CC(=O)OC[C@@H]1O[C@@H](O/N=C2/C[C@@H](O)[C@@H](O)[C@@H]3[C@@H]4C(=O)N([C@@H](C)c5ccccc5)C(=O)[C@H]4CC[C@H]23)[C@H](OC(C)=O)[C@H](OC(C)=O)[C@@H]1OC(C)=O,–,-29.1% [at 11.4 µM]
CO[C@H]1COC(=O)CCC[C@H](C)[C@H](OC)COC(=O)C/C=C\[C@@H]1C,–,-29.6% [at 11.4 µM]
CCC[C@H]1C[C@H](C(=O)N[C@H]([C@@H]2O[C@H](SC)[C@@H](O)[C@H](O)[C@@H]2O)[C@H](C)O)N(C)C1,–,-11.4% [at 25.6 µM]
C=CCSc1nnc(-c2cc3c(-c4ccccc4)nn(C)c3s2)n1C,1.58 µM (active),–
C/C(CCN1CCCCc2nc(C)c(C)cc21)=N\OC[C@@H](O)COCc1ccco1,3.98 µM (active),–
CCOc1ccc(NC(=O)N(C2CCCCC2)C(C)c2ccncc2)cc1 (stereo not given),15.8 µM (active),–
C[C@@H]1NCC[C@H](CC(=O)O)[C@H]1CC(=O)O,–,0.412% [at 11.4 µM]
Cc1cccc(OCC(=O)N/N=C\C=C\c2ccc3c(c2)OCO3)c1C,2.24 µM (active),–
O=C(O)[C@@H](O)[C@@H](O)[C@H](O)[C@H](O)CO,–,-3.9% [at 11.4 µM]
C[C@H]1COC(=O)[C@H]2CCCN2C(=O)[C@@H](C)COC(=O)[C@H](Cc2ccccc2)NC1=O,–,-25.7% [at 11.4 µM]
Cc1ccc(S(=O)(=O)N[C@H]2COC(=O)CC=C[C@@H](C)[C@H]3C=C[C@H](O)[C@@H](COC(=O)CC=C[C@H]2C)O3)cc1,3.16 µM (active),-9.33% [at 11.4 µM]
O=C1O[C@@H]([C@H](O)[C@H](O)[C@H](O)CO)[C@@H](O)[C@@H]1O,–,-1% [at 11.4 µM]
Fc1ccc(Nc2ccnc(-c3ccccc3C(F)(F)F)n2)cc1,12.6 µM (active),–
O=S(=O)(c1ccccc1)N1CCC2(CCN(Cc3ccccc3)CC2)CC1,inactive,–
CC1CCN(c2ccccc2NC(=S)NC(=O)c2cccs2)CC1,15.8 µM (active),–
CC(=O)[C@H]1CC[C@@H]2[C@H]3CC=C4C[C@@H](O)CC[C@]4(C)[C@H]3CC[C@]12C,–,-3.69% [at 25.6 µM]
CC1(C)Oc2ccc(NC(=O)c3ccco3)cc2O1,inactive,–

Structure (SMILES),AC50,"activity, negative = inhibition"
O=C1Nc2ccccc2C1=Nc1cccc2ncccc12,–,-14.3% [at 11.4 µM]
O=C1N=C(N2CCOCC2)S/C1=C/c1cccs1,–,-4.33% [at 2.29 µM]
CO[C@H]1COC(=O)CCC[C@@H](C)[C@H](OC)COC(=O)[C@@H](C)NC(=O)C/C=C\[C@@H]1C,–,-24.2% [at 11.4 µM]
Cc1ccccc1-c1nc(CS(=O)CC(=O)NCCN2CCN(Cc3ccccc3)CC2)c(C)o1 (stereo not given),7.08 µM (active),–
COc1ccc(CCC(C)NC2C3CC4CC(C3)CC2C4)cc1 (stereo not given),–,-2.79% [at 2.29 µM]
CCOc1cc(C2NN=C(c3ccccc3)S2)ccc1OCc1ccccc1Cl (stereo not given),–,7.68% [at 2.29 µM]
COc1ccc(Oc2nc3ccccc3nc2C(F)(F)F)cc1,–,2.66% [at 2.29 µM]
CCCCNN,–,-7.03% [at 11.4 µM]
CC(C)OCCCn1c(=S)[nH]c2ncccc2c1=O,inactive,–
O=C(Nc1cccc(C(F)(F)F)c1)C1CCCN1S(=O)(=O)c1cccc2cccnc12 (stereo not given),11.2 µM (active),–
CC(=O)C1C(c2ccccc2OC(F)F)NC(=O)NC1(O)C(F)(F)F (stereo not given),inactive,–
COc1cccc(-c2nc(Nc3ccncc3)c3ccccc3n2)c1,2.51 µM (active),–
CCOC(=O)c1cnc(-c2ccccc2)nc1Oc1cccc(Cl)c1,inactive,–
C[C@H]1[C@H](C)OC(=O)C[C@H](O)C[C@H](O)C[C@H](O)CC[C@H](O)[C@H](O)CC(=O)C[C@H](O)[C@H](C(=O)O)[C@H](O)C[C@H](O[C@@H]2O[C@@H](C)[C@H](O)[C@@H](N)[C@@H]2O)C=CC=CC=CC=CCCC=CC=C[C@@](C)(O)[C@H]1O,–,7.28% [at 11.4 µM]
COC(=O)C/C=C\[C@@H](C)[C@@H](/C=N\O[C@@H](C)CN1CCCCc2nc(C)c(C)cc21)NS(=O)(=O)c1ccc(C)cc1,3.98 µM (active),–
O=C(N/N=C/c1ccncc1)c1cc2c(ccc3ccccc32)o1,1.41 µM (active),–
COc1nc(C)nc(Cl)c1NC1=NCCN1,inactive,–
COc1ccccc1C1(CC(=O)Nc2nccs2)CCOC(C(C)C)C1 (stereo not given),6.31 µM (active),–
O=C(O)Cc1c[nH]c2ccc(O)cc12,inactive,–
NC(=O)c1csc(-c2ccc(CO)o2)n1,–,-8.17% [at 11.4 µM]
Cc1c2cnccc2c(C)c2c1c1ccccc1n2CCOC(=O)c1ccccc1,0.631 µM (active),–
COc1ccc(-c2nc3cnc(Nc4cccc(OC)c4)nc3n(CCC#N)c2=O)cc1,3.98 µM (active),–
CO[C@H]1[C@@H](OC(N)=O)[C@H](O)[C@@H](Oc2ccc3c(O)c(NC(=O)c4ccc(O)c(CC=C(C)C)c4)c(=O)oc3c2C)OC1(C)C,–,-7.19% [at 25.6 µM]

Structure (SMILES),AC50,"activity, negative = inhibition"
CCCCCCCCCCCCCCCC(=O)NC(C)C,inactive,–
O=C(O)c1ccc(SSc2ccc(C(=O)O)cn2)nc1,–,-8.92% [at 11.4 µM]
CO[C@@H]1COC(=O)CC=C[C@@H](C)[C@@H]2C=C[C@H](O)[C@@H](COC(=O)[C@H](C)NC(=O)CC=C[C@H]1C)O2,–,-23.2% [at 11.4 µM]
COC(=O)[C@H](CCSC)NC(=O)NCc1ccccc1F,15.8 µM (active),–
COc1ccccc1N1CCN(c2nc3c(C)cccn3c(=O)c2C=O)CC1,15.8 µM (active),–
N#CCCn1c(=O)cnc2cnc(N3CCOCC3)nc21,inactive,–
O=C(COc1ccc(Cl)cc1Cl)N/N=C/CCc1ccccc1,11.2 µM (active),–
COC(=O)[C@H](Cc1ccccc1)NC(=O)[C@@H](C)CO,–,-44.5% [at 11.4 µM]
CCC(Sc1nc2cc3c(cc2c(=O)n1Cc1ccco1)OCO3)C(=O)Nc1cccc(OC)c1 (stereo not given),1.26 µM (active),–
Cc1ccc(S(=O)(=O)N[C@H]2COC(=O)C/C=C\[C@@H](C)COC(=O)C/C=C\[C@@H]2C)cc1,3.16 µM (active),-13.2% [at 11.4 µM]
CCCCn1nnnc1SCC(=O)N1CCCC1,inactive,–
O=C(Nc1ccc(S(=O)(=O)N2CCCC2)cc1)c1ccc(CN2CCOCC2)cc1,–,-3.74% [at 2.29 µM]
CC(=O)C[C@H](O)[C@@H](NC(=O)OC(C)(C)C)C(C)C,–,-26.2% [at 11.4 µM]
COc1ccc(O[C@H]2C=C[C@@H](c3ccccc3)O[C@H]2COC(=O)CC/C(C)=N/OCC[C@@H]2C=C[C@H](OC(C)=O)[C@H](COC(C)=O)O2)cc1,3.98 µM (active),–
COc1cc(/C=C/C(=O)Nc2cc(C(F)(F)F)ccc2Cl)cc(OC)c1OC,–,-14.2% [at 11.4 µM]
O=C(O)CSCNC(=O)CC12CC3CC(CC(C3)C1)C2,0.224 µM (active),–
CO[C@@H]1COC(=O)[C@H](CCSC)NC(=O)C/C=C\[C@@H](C)COC(=O)[C@@H]2CCCN2C(=O)C/C=C\[C@H]1C,–,-23.1% [at 11.4 µM]
CSCCC(NC=C1C(=O)OC(C)(C)OC1=O)C(=O)O (stereo not given),inactive,–
O=C(NCCN1CCN(Cc2ccccc2)CC1)C1CC(=O)N(C2CCCC2)C1 (stereo not given),inactive,–
CCNc1ncc2nc(-c3ccc(Cl)cc3)c(=O)n(C[C@H]3CCCO3)c2n1,inactive,–
COc1ccc2c3c([nH]c2c1)[C@@H]1C[C@@H]2[C@@H](C[C@H](O)[C@H](OC)[C@H]2C(=O)O)CN1CC3,inactive,–
